{"source": "PubChem BioAssay (NCATS)", "assay_in_all_cases": "Primary qHTS to identify gynecologic anti-cancer compounds using libraries of approved drugs and bioactive compounds (AID 1345084); further: nearly all actives have a fitted effect of over 55% in size", "key": {"[1]": {"tested_on": "C33A", "conditions": "Gynecologic cancer cell panel viability, ATPlite luminescence, 48 h; series mostly up to 57.5 µM", "how_it_was_run": "(§1)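 Cells, 1,000 per well, plated 16 h, then exposed 48 h at 37 C to compounds. Viability by ATPlite luminescence after 15 min at room temperature.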"}, "[2]": {"tested_on": "CAOV3", "conditions": "Gynecologic cancer cell panel viability, ATPlite luminescence, 48 h; series mostly up to 57.5 µM", "how_it_was_run": "as §1"}, "[3]": {"tested_on": "CASKI", "conditions": "Gynecologic cancer cell panel viability, ATPlite luminescence, 48 h; series mostly up to 57.5 µM", "how_it_was_run": "as §1"}, "[4]": {"tested_on": "Es-2", "conditions": "Gynecologic cancer cell panel viability, ATPlite luminescence, 48 h; series mostly up to 57.5 µM", "how_it_was_run": "as §1"}, "[5]": {"tested_on": "Hek293T", "conditions": "Gynecologic cancer cell panel viability, ATPlite luminescence, 48 h, control line for the selectivity index; series mostly up to 57.5 µM", "how_it_was_run": "as §1"}, "[6]": {"tested_on": "JEG-3", "conditions": "Gynecologic cancer cell panel viability, ATPlite luminescence, 48 h; series mostly up to 57.5 µM", "how_it_was_run": "as §1"}, "[7]": {"tested_on": "OV90", "conditions": "Gynecologic cancer cell panel viability, ATPlite luminescence, 48 h; series mostly up to 57.5 µM", "how_it_was_run": "as §1"}, "[8]": {"tested_on": "PA-1", "conditions": "Gynecologic cancer cell panel viability, ATPlite luminescence, 48 h; series mostly up to 57.5 µM", "how_it_was_run": "as §1"}, "[9]": {"tested_on": "HeLa", "conditions": "Gynecologic cancer cell panel viability, ATPlite luminescence, 48 h; series mostly up to 57.5 µM", "how_it_was_run": "as §1"}}, "note": "Results filed as inconclusive are left out. Where a call stands in place of a potency, no number is given. Values without a mark were called inactive. Calls of active or inactive are those of the source. The call rests on the fitted dose curve; in most records, active means well fitted cell-killing curve with a large enough effect; inconclusive means small, poorly fitted or top-dose-only effect, or effect the other way; inactive means flat fitted curve, though single readings scatter. Potency means the concentration at half of the fitted maximal effect."}
{"smiles": "CCCCNc1ncc(-c2ccc(CN3CCOCC3)cn2)c(NC2CCC(O)CC2)n1", "note": "(stereo unspecified)", "values": [{"measurement": "Potency", "setting": "[1]", "result": "inactive"}, {"measurement": "Potency", "setting": "[2]", "result": "inactive"}, {"measurement": "Potency", "setting": "[3]", "result": "inactive"}, {"measurement": "Potency", "setting": "[4]", "result": "inactive"}, {"measurement": "Potency", "setting": "[5]", "result": "inactive"}, {"measurement": "Potency", "setting": "[6]", "result": "inactive"}, {"measurement": "Potency", "setting": "[7]", "result": "inactive"}, {"measurement": "Potency", "setting": "[8]", "result": "inactive"}]}
{"smiles": "Clc1ncoc1-c1c[nH]c2ccccc12", "values": [{"measurement": "Potency", "setting": "[1]", "result": "inactive"}, {"measurement": "Potency", "setting": "[2]", "result": "inactive"}, {"measurement": "Potency", "setting": "[3]", "result": "inactive"}, {"measurement": "Potency", "setting": "[4]", "result": "inactive"}, {"measurement": "Potency", "setting": "[5]", "result": "inactive"}, {"measurement": "Potency", "setting": "[6]", "result": "inactive"}, {"measurement": "Potency", "setting": "[7]", "result": "inactive"}, {"measurement": "Potency", "setting": "[8]", "result": "inactive"}]}
{"smiles": "O=C(Nc1nc2ccc([N+](=O)[O-])cc2s1)C1CCCCC1", "values": [{"measurement": "Potency", "setting": "[1]", "result": "inactive"}, {"measurement": "Potency", "setting": "[2]", "result": "inactive"}, {"measurement": "Potency", "setting": "[3]", "result": "inactive"}, {"measurement": "Potency", "setting": "[9]", "result": "inactive"}, {"measurement": "Potency", "setting": "[5]", "result": "inactive"}, {"measurement": "Potency", "setting": "[6]", "result": "inactive"}, {"measurement": "Potency", "setting": "[7]", "result": "inactive"}, {"measurement": "Potency", "setting": "[8]", "result": "inactive"}]}
{"smiles": "CC(=O)O[C@H]1CC(C)(C)CC2[C@]13CO[C@@]21CCC2[C@@]4(C)CC[C@H](O[C@@H]5OC[C@H](O[C@@H]6O[C@H](CO)[C@@H](O)[C@H](O)[C@H]6O[C@@H]6OC[C@@H](O)[C@H](O)[C@H]6O)[C@H](O)[C@H]5O[C@@H]5O[C@H](CO)[C@@H](O)[C@H](O)[C@H]5O)[C@@](C)(CO)C4CC[C@@]2(C)[C@]1(C)C[C@H]3O", "note": "(stereo partly specified)", "values": [{"measurement": "activity change, negative = cytotoxicity", "setting": "[1]", "result": "-17.3% [at 11.6 µM]"}, {"measurement": "activity change, negative = cytotoxicity", "setting": "[2]", "result": "-0.697% [at 11.6 µM]"}, {"measurement": "activity change, negative = cytotoxicity", "setting": "[3]", "result": "-20.7% [at 11.6 µM]"}, {"measurement": "activity change, negative = cytotoxicity", "setting": "[9]", "result": "-3.76% [at 11.6 µM]"}, {"measurement": "activity change, negative = cytotoxicity", "setting": "[6]", "result": "-9.1% [at 11.6 µM]"}]}
{"smiles": "CCOC(=O)c1csc(Nc2ccc(Cl)cc2)n1", "values": [{"measurement": "Potency", "setting": "[1]", "result": "inactive"}, {"measurement": "Potency", "setting": "[2]", "result": "inactive"}, {"measurement": "Potency", "setting": "[3]", "result": "inactive"}, {"measurement": "Potency", "setting": "[9]", "result": "inactive"}, {"measurement": "Potency", "setting": "[6]", "result": "inactive"}, {"measurement": "Potency", "setting": "[7]", "result": "inactive"}, {"measurement": "Potency", "setting": "[8]", "result": "inactive"}]}
{"smiles": "C=C(C)C(=O)OC1CC(CO)CCC/C(CO)=C/C2OC(=O)C(=C)C21", "note": "(stereo unspecified)", "values": [{"measurement": "Potency", "setting": "[1]", "result": "inactive"}, {"measurement": "Potency", "setting": "[2]", "result": "inactive"}, {"measurement": "Potency", "setting": "[3]", "result": "inactive"}, {"measurement": "Potency", "setting": "[9]", "result": "inactive"}, {"measurement": "Potency", "setting": "[6]", "result": "inactive"}, {"measurement": "Potency", "setting": "[7]", "result": "inactive"}]}
{"smiles": "NC(=O)c1ccccc1Nc1ccnc(Nc2cccc(O)c2)n1", "values": [{"measurement": "Potency", "setting": "[1]", "result": "inactive"}, {"measurement": "Potency", "setting": "[2]", "result": "8.91 µM (active)"}, {"measurement": "Potency", "setting": "[3]", "result": "12.6 µM (active)"}, {"measurement": "Potency", "setting": "[9]", "result": "3.16 µM (active)"}]}
{"smiles": "O=C(NCCN1CCOCC1)c1cc2c(Oc3ccc(NC(=O)C4(C(=O)Nc5ccc(F)cc5)CC4)cc3)ccnc2[nH]1", "values": [{"measurement": "Potency", "setting": "[1]", "result": "inactive"}, {"measurement": "Potency", "setting": "[2]", "result": "inactive"}, {"measurement": "Potency", "setting": "[3]", "result": "inactive"}, {"measurement": "Potency", "setting": "[9]", "result": "inactive"}, {"measurement": "Potency", "setting": "[5]", "result": "inactive"}, {"measurement": "Potency", "setting": "[6]", "result": "inactive"}, {"measurement": "Potency", "setting": "[8]", "result": "inactive"}]}
{"smiles": "CN(c1ccc(NC(=O)Nc2ccccc2)cc1)S(=O)(=O)c1cnn(-c2ccc(F)cc2)c1", "values": [{"measurement": "Potency", "setting": "[1]", "result": "inactive"}, {"measurement": "Potency", "setting": "[2]", "result": "inactive"}, {"measurement": "Potency", "setting": "[3]", "result": "inactive"}, {"measurement": "Potency", "setting": "[4]", "result": "inactive"}, {"measurement": "Potency", "setting": "[6]", "result": "inactive"}, {"measurement": "Potency", "setting": "[7]", "result": "inactive"}, {"measurement": "Potency", "setting": "[8]", "result": "inactive"}]}
{"smiles": "O=C(Nc1ncc([N+](=O)[O-])s1)c1ccccc1O", "values": [{"measurement": "Potency", "setting": "[1]", "result": "inactive"}, {"measurement": "Potency", "setting": "[2]", "result": "inactive"}, {"measurement": "Potency", "setting": "[3]", "result": "inactive"}, {"measurement": "Potency", "setting": "[9]", "result": "inactive"}, {"measurement": "Potency", "setting": "[5]", "result": "inactive"}, {"measurement": "Potency", "setting": "[6]", "result": "inactive"}, {"measurement": "Potency", "setting": "[7]", "result": "inactive"}, {"measurement": "Potency", "setting": "[8]", "result": "inactive"}]}
{"smiles": "C=C1C(=O)O[C@@H]2[C@H]3C(C)=CC(=O)C3=C(C)[C@@H](OC(=O)/C(C)=C\\C)[C@H](O)[C@@H]12", "values": [{"measurement": "Potency", "setting": "[1]", "result": "inactive"}, {"measurement": "Potency", "setting": "[2]", "result": "inactive"}, {"measurement": "Potency", "setting": "[3]", "result": "inactive"}, {"measurement": "Potency", "setting": "[9]", "result": "inactive"}, {"measurement": "Potency", "setting": "[6]", "result": "inactive"}, {"measurement": "Potency", "setting": "[7]", "result": "inactive"}]}
{"smiles": "C[C@H](CN(C)C)Oc1nc(Nc2cc3cccc(Cl)c3cn2)cnc1C#N", "values": [{"measurement": "Potency", "setting": "[1]", "result": "inactive"}, {"measurement": "Potency", "setting": "[2]", "result": "inactive"}, {"measurement": "Potency", "setting": "[3]", "result": "inactive"}, {"measurement": "Potency", "setting": "[9]", "result": "inactive"}, {"measurement": "Potency", "setting": "[6]", "result": "inactive"}, {"measurement": "Potency", "setting": "[7]", "result": "inactive"}, {"measurement": "Potency", "setting": "[8]", "result": "inactive"}]}
{"smiles": "CC(=O)O[C@@H]1[C@H](O[C@@H]2O[C@@H](CO)[C@H](O)[C@H]2O)[C@@H](O[C@@H]2O[C@@H](C)[C@H](O[C@@H]3OC[C@@H](O)[C@H](O)[C@H]3O)[C@@H](O)[C@H]2O)[C@H](OC(=O)[C@]23CCC(C)(C)C[C@H]2C2=CCC4[C@@]5(C)CC[C@H](O[C@@H]6O[C@H](C(=O)O)[C@@H](O)[C@H](O)[C@H]6O[C@@H]6O[C@H](CO)[C@H](O)[C@H](O)[C@H]6O)[C@@](C)(C=O)C5CC[C@@]4(C)[C@]2(C)C[C@H]3O)O[C@@H]1C", "note": "(stereo partly specified)", "values": [{"measurement": "activity change, negative = cytotoxicity", "setting": "[1]", "result": "-10.4% [at 6.55 µM]"}, {"measurement": "activity change, negative = cytotoxicity", "setting": "[2]", "result": "-10.3% [at 6.55 µM]"}, {"measurement": "activity change, negative = cytotoxicity", "setting": "[3]", "result": "-9.38% [at 6.55 µM]"}, {"measurement": "activity change, negative = cytotoxicity", "setting": "[9]", "result": "10% [at 6.55 µM]"}, {"measurement": "activity change, negative = cytotoxicity", "setting": "[6]", "result": "6.34% [at 6.55 µM]"}]}
